# Source: PubChem BioAssay (National Center for Advancing Translational Sciences (NCATS))
# TSHR antag: Antagonists of the Thyroid Stimulating Hormone Receptor: HTS campaign | Thyrotropin receptor (Homo sapiens), P16473 | TSHR-expressing cells, TSH-stimulated cAMP HTRF, 2 h; stronger effect = lower value | activity change, negative = inhibition, % at 11.5 µM | hit rate 0.2% among 330,000;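 active means activity change below a set negative limit, meaning inhibition stronger than a set level, cut at about -70% in these data; inconclusive means activity change between two set negative limits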; further: on the % scale 0 is the no-effect control and ±100 the full control effect
#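 Competitive HTRF cAMP read-out (cryptate anti-cAMP antibody, cAMP-d2; 30 min, room temperature) in freshly harvested TSHR cells. Compounds added before TSH at EC80 (4nM final), followed by 2 hours' incubation at 37 deg C.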
# DRD3 agonist: qHTS of D3 Dopamine Receptor Agonist: qHTS; max activation, %; hit rate 0.58% among 410,000; AID 652048, 2013; D(3) dopamine receptor (Homo sapiens), P35462; D3R DiscoveRx beta-arrestin cells, luminescence, 90 min; in the data active means max activation above about 30%; further: 0% is about no effect
#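 Agonist mode: compounds and dopamine controls were applied to plated cells for 90 min at 37 degrees C after an overnight attachment at 1500 cells/well. Luminescent read-out followed 30 - 60 minutes at room temperature with DiscoveRx detection reagent.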
# DRD3 antagonist: qHTS of D3 Dopamine Receptor Antagonist: qHTS. D(3) dopamine receptor (Homo sapiens), P35462. max response, negative = inhibition, %. D3R cells, DiscoveRx beta-arrestin luminescence, antagonist mode; stronger effect = lower value. AID 652054, 2013. hit rate 2.5% among 360,000; in the data active means max response below about -50%; inconclusive means no clear call, values can overlap the other calls; further: on the % scale 0 is the no-effect control and ±100 the full control effect
#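 Cells plated overnight at 1500 cells/well, then exposed to library compounds with dopamine controls for 90 minutes at 37 degrees C. DiscoveRx reagent added for 30–60 minutes at room temperature; luminescence read, quantitative HTS format.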
# B2AR arrestin: qHTS assay of beta-arrestin-biased ligands of beta2-adrenergic receptor. Beta-2 adrenergic receptor (Homo sapiens), P07550. beta-arrestin recruitment to beta2AR, cell-based reporter. Potency, µM (series often up to 46.1 µM), without a hit: top-dose activation, hits mostly activators. hit rate 0.02% among 330,000. AID 492947, 2010; active means well fitted activation curve with a large enough effect; inconclusive means small, poorly fitted or top-dose-only effect;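 further: potency means the concentration at half of the fitted maximal effect; 0% = DMSO controls and full agonism = EC100 isoproterenol or metaproterenol; nearly all actives have a fitted effect of over 65% in size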
# * marks the source's active call; other numbers are inactive results; ? = inconclusive; . = no result shown. Hits are enriched below; roughly 2.9% of the tested compounds scored in any of these assays.
SMILES,TSHR antag,DRD3 agonist,DRD3 antagonist,B2AR arrestin
Cc1cc(C(=O)Nc2ccc(C(C)C)cc2)c2c(C)nn(-c3ccccc3)c2n1,.,-10,.,.
Cc1ccc(OCc2ccc(C(=O)Nc3cc(C)on3)o2)c([N+](=O)[O-])c1,1,-8,-12,0%
CCCCn1nnnc1C(c1ccccc1)N1CCN(CC)CC1 (stereo not given),.,-7,-4,.
Cn1nnnc1Sc1ncnc2scc(-c3ccc(F)cc3)c12,33,5,-57*,0%
O=C(Cn1c(=O)n(-c2ccccc2)c(=O)c2sc3ccccc3c21)NC1CCCC1,.,-12,.,.
COc1ccc(C(=O)NC(=S)Nc2ccc(S(N)(=O)=O)cc2)cc1,-9,-5,-10,0%
O=C(CO)[C@@H](O)[C@H](O)[C@H](O)CO,.,6,.,.
CCOC(=O)c1c(C)sc(-c2c(-c3ccc4c(c3)OCCO4)[nH]c3c2c(=O)n(C)c(=O)n3C)c1O,.,3,.,.
C=CCn1c(-c2cccc(Cl)c2)n[nH]c1=S,36,5,-57*,0%
O=C(c1ccc(Br)o1)N(Cc1ccccc1)c1ccccn1,-6,32*,11,0%
COc1cc(NC(=O)[C@@H]2CCCN(S(=O)(=O)c3cccc4cccnc34)C2)cc(OC)c1OC,-29,43*,106,0%
CN1CCN(c2ccc(CNC(=O)C3Cc4c(-c5cccc(F)c5)ccnc4O3)cc2)CC1 (stereo not given),.,-13,-56*,.
C=CCC[C@H](Cc1ccc(F)cc1)C(=O)OC[C@H](Cc1c[nH]c2ccccc12)NC(=O)[C@@H](CC=C)CC(=O)N[C@@H](CO)Cc1ccccc1,-14,9,-10,-2%
Cc1cc(C)c2c(CC(=O)Nc3ccc(S(=O)(=O)Nc4ncccn4)cc3)coc2c1,.,11,.,.
COc1ccc2c(c1)CC(NC(=O)Nc1ccc(Br)c(C)c1)CO2 (stereo not given),.,-6,.,.
Cc1cc(N/N=C/c2ccc(O)cc2O)nc(-n2nc(C)cc2C)n1,-9,-28,-122*,1%
Brc1ccc(-c2nc(N3CCN(c4ccccc4)CC3)c3ccccc3n2)cc1,.,-8,.,.
CCCn1c(-c2cccc(Br)c2)nc2ccccc21,.,7,.,.
CCCCCNCc1ccc(Cl)cc1,5,2,-9,0%
CN(C)S(=O)(=O)c1cccc(NC(=S)Nc2cccc3cnccc23)c1,10,-15,-59*,-1%
O=C(NCCN1CCOCC1)c1cc2sccc2n1Cc1ccc(F)cc1,-5,-65,-97*,0%
C#CCOCCOCCOCCNc1nc(N2CCN(C(=O)CCCCCCCCCCNC(=O)[C@H](CCCCN)n3cc(C[C@@H](C)CC)nn3)CC2)nc(N2CCN(C(=O)CCCCCCCCCCNC(=O)[C@@H]([C@H](C)O)n3cc(C)nn3)CC2)n1,-6,-12,-59*,-1%
O=C(NCCN1CCN(c2ccccc2F)CC1)c1cccn2c(=O)c3ccccc3nc12,-8,-17,-50*,0%
CC1=C(C(=O)Nc2ccccc2C)C(c2sccc2C)n2ncnc2N1 (stereo not given),.,7,.,.
O=C(c1ccccc1)N1CCN(C(=O)c2ccccc2)C1c1ccccc1,4,-6,-51*,-2%
SMILES,TSHR antag,DRD3 agonist,DRD3 antagonist,B2AR arrestin
COc1ccccc1C(=O)COC(=O)CCN=C1NS(=O)(=O)c2ccccc21,-13,1,8,0%
Cc1ccc(C(=O)C2=C(O)C(=O)N(c3ncccn3)C2c2ccc(F)cc2)o1 (stereo not given),4,-6,1,0%
Cn1c(=O)c2c(-c3ccccc3)n(-c3cccc(C#N)c3)cc2n(C)c1=O,.,-3,.,.
CCOc1ccccc1-c1c2cc(O)c(=O)cc-2oc2cc(O)c(O)cc12,8,-15,-58*,0%
CCOc1ccccc1N=NC1C(=O)N(C(N)=S)N=C1C (stereo not given),-20,23,13,1.1µM*
COc1cccc(C(=O)Nc2cccc(C(=O)NC3=NN(c4c(Cl)cc(Cl)cc4Cl)C(=O)C3)c2)c1,-3,-6,?,0%
COc1ccc(OCC(=O)Nc2cc(-c3nn(C)c(=O)c4ccccc34)ccc2OC)cc1,-27,4,-62*,-1%
O=C(Cn1c(=O)n(Cc2nc(-c3ccccc3)no2)c(=O)c2ccccc21)Nc1cccc(C(F)(F)F)c1,.,9,.,.
CCC(Oc1ccccc1)C(=O)Nc1ccccc1OCc1cc(=O)n2ccccc2n1 (stereo not given),.,7,.,.
O=S(=O)(Nc1ccccc1)c1ccc(NS(=O)(=O)c2c(F)cccc2F)cc1,1,41*,6,0%
Cc1ccc(S(=O)(=O)N(C)c2ccc(C(=O)NCC(c3ccco3)N3CCCC3)cc2)cc1 (stereo not given),.,-1,-28,.
O=C1Nc2ccccc2/C1=N/c1sc2c(c1C(=O)NCCc1ccccc1)CCCC2,-2,-19,-90*,-1%
C[C@H](NC(=O)c1nc[nH]c1C(=O)NCCCCCNC(=O)OC(C)(C)C)C(=O)OCc1ccccc1,-10,65*,171,0%
CCOC(=O)C1CCCN(CC(=O)Nc2c(C(=O)OC)[nH]c3ccc(Br)cc23)C1 (stereo not given),0,-15,-51*,0%
COc1ccc(C(C(=O)NC2CCCC2)n2c(C3CCN(C(C)=O)CC3)nc3ccccc32)cc1 (stereo not given),.,-8,-50*,.
Cc1cc(C(=O)COC(=O)C2=NNC(=O)CC2)c(C)n1-c1ccc(OC(F)F)cc1,3,-5,17,0%
COCCCNCCOCCSc1ccc(Cl)cc1,11,-31,-68*,0%
CN1CCN(C(c2ccccc2)c2ccc(Cl)cc2)CC1 (stereo not given),6,-91,-92*,0%
CC1Cc2nc(SCC(=O)NCC3CCCO3)n(C)c(=O)c2S1 (stereo not given),20,14,-53*,-1%
Clc1ccc2c(SCC3CO3)c3ccccc3nc2c1 (stereo not given),.,-30,-91*,.
CCOc1cnn(-c2cc(Oc3ccc(C)cc3)ncn2)c(=O)c1Cl,-11,4,-24,3%
Cc1ccc(C(=O)NC(=S)Nc2ccc(-c3ccc(CO)o3)cc2)cc1,-11,61*,82,0%
O=C(OCC1CCNCC1)c1ccc(F)cc1,.,-4,-55*,.
CC1CCCN(C(=O)c2cccc(S(=O)(=O)NCc3ccccc3)c2)C1 (stereo not given),.,1,-54*,.
C[C@H](CO)N1C[C@H](C)[C@@H](CN(C)S(=O)(=O)c2cn(C)cn2)Oc2c(NS(=O)(=O)c3ccccc3)cccc2C1=O,-2,49*,50,3%
Cn1cnnc1SCC(=O)Nc1ccc(Br)cc1F,3,32*,6,0%
CC(=O)Nc1cccc(-c2ccnc3c2CC(C(=O)NCc2cccs2)O3)c1 (stereo not given),.,-12,-78*,.
NC(=O)CCCCC1CCSS1 (stereo not given),.,-15,.,.
COc1cc(CN2CCc3c([nH]c4ccccc34)C2)cc(OC)c1,-15,-16,-68*,0%
COc1ccc(-c2noc(CN(C)CCC3CCCCO3)n2)cc1 (stereo not given),30,35*,10,0%
